Laboratory results: PubChem BioAssay AID1159580 (chemical genetic matrix, 2015)
About 2,000 (36%) of roughly 5,500 compounds were called active. Roughly 18% stayed inconclusive and do not appear here. Cut-off read from the data, not from the text of the source: active = normalized growth mostly below about 0.91 (no sharp cut-off); inconclusive = no clear call, values can overlap the other calls; inactive = mostly above about 0.92. Some of the results follow.

Test: chemical genetic growth profiling, strain panel (AID 1159580);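 note: tested at 20 µM; growth read once vehicle control cultures reached saturation at 30 °C; 1 = growth at the plate median or of vehicle wells; lower values mean less growth of the strain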
Conditions: S. cerevisiae deletion strains, growth OD

Measured: normalized growth

CC(=O)O[C@@H]1CC2C(C)(C)[C@@H](O)CC[C@]2(C)C2CC[C@@]3(C)[C@H](c4ccoc4)OC(=O)[C@H]4O[C@]43[C@@]21C (stereo partly specified)
inactive: locus YAL021C, strain ccr4, active compounds read low 1.02 | locus YAL026C, strain drs2, active compounds read low 0.989 | locus YAL030W, strain snc1, active compounds read low 0.996 | locus YBL061C, strain skt5, active compounds read low 0.984 | locus YBR009C, strain hhf1, active compounds read low 1 | locus YBR023C, strain chs3, active compounds read low 0.991 | locus YBR171W, strain sec66, active compounds read low 0.993 | locus YBR229C, strain ROT2, active compounds read low 1.01 | locus YBR231C, strain swc5, active compounds read low 0.995 | locus YBR279W, strain paf1, active compounds read low 0.998 | locus YCL011C, strain gbp2, active compounds read low 0.985 | locus YCL016C, strain dcc1, active compounds read low 0.995 | locus YCL029C, strain bik1, active compounds read low 0.997 | locus YCL061C, strain MRC1, active compounds read low 0.994 | locus YCL069W, strain vba3, active compounds read low 0.988 | locus YCR088W, strain abp1, active compounds read low 0.988 | locus YDL005C, strain med2, active compounds read low 0.988 | locus YDL035C, strain GPR1, active compounds read low 0.967 | locus YDL040C, strain nat1, active compounds read low 0.986 | locus YDL074C, strain BRE1, active compounds read low 0.947 | locus YDL101C, strain DUN1, active compounds read low 1.02 | locus YDL134C, strain PPH21, active compounds read low 1 | locus YDL185W, strain tfp1, active compounds read low 1 | locus YDL192W, strain arf1, active compounds read low 0.964 | locus YDR001C, strain nth1, active compounds read low 0.996 | locus YDR069C, strain doa4, active compounds read low 1.01 | locus YDR101C, strain arx1, active compounds read low 0.973 | locus YDR137W, strain rgp1, active compounds read low 0.986 | locus YDR159W, strain sac3, active compounds read low 0.964 | locus YDR162C, strain NBP2, active compounds read low 0.987 | locus YDR195W, strain ref2 0.981 | locus YDR297W, strain sur2, active compounds read low 1.01 | locus YDR318W, strain mcm21, active compounds read low 0.99 | locus YDR334W, strain swr1, active compounds read low 1.01 | locus YDR335W, strain msn5, active compounds read low 0.995 | locus YDR388W, active compounds read low 1.02 | locus YDR392W, strain spt3, active compounds read low 0.968 | locus YDR502C, strain sam2, active compounds read low 1 | locus YEL003W, strain gim4, active compounds read low 0.987 | locus YEL037C, strain rad23, active compounds read low 0.995 | locus YEL061C, strain CIN8 (second series), active compounds read low 0.992 | locus YEL061C, strain CIN8, active compounds read low 1 | locus YER015W, strain faa2, active compounds read low 0.996 | locus YER016W, strain bim1, active compounds read low 0.989 | locus YER110C, active compounds read low 1.02 | locus YER111C, strain swi4, active compounds read low 0.98 | locus YER155C, strain BEM2 (second series), active compounds read low 1.01 | locus YER155C, strain BEM2, active compounds read low 1.02 | locus YER167W, strain BCK2, active compounds read low 0.996 | locus YFR010W, strain ubp6, active compounds read low 0.993 | locus YGL078C, strain dbp3, active compounds read low 1.02 | locus YGL086W, strain mad1, active compounds read low 0.998 | locus YGL167C, strain pmr1, active compounds read low 0.998 | locus YGL173C, strain kem1, active compounds read low 0.998 | locus YGL227W, strain vid30, active compounds read low 0.989 | locus YGL240W, strain doc1, active compounds read low 0.966 | locus YGL248W, strain PDE1, active compounds read low 1.01 | locus YGL253W, strain hxk2, active compounds read low 0.95 | locus YGR135W, strain pre9, active compounds read low 1.04 | locus YGR252W, strain gcn5, active compounds read low 0.975 | locus YHR013C, strain ard1, active compounds read low 0.988 | locus YHR027C, strain rpn1, active compounds read low 0.983 | locus YHR030C, strain SLT2, active compounds read low 1.01 | locus YHR079C, strain IRE1 (second series), active compounds read low 1.01 | locus YHR079C, strain IRE1, active compounds read low 1.02 | locus YHR094C, strain hxt1, active compounds read low 1.01 | locus YHR129C, strain ARP1, active compounds read low 1.01 | locus YHR142W, strain chs7, active compounds read low 0.992 | locus YHR200W, strain rpn10, active compounds read low 1.01 | locus YIL066C, strain RNR3, active compounds read low 0.967 | locus YIL073C, strain SPO22, active compounds read low 1.03 | locus YIL125W, strain kgd1, active compounds read low 1.01 | locus YIR030C, strain dcg1, active compounds read low 1 | locus YJL092W, strain hpr5, active compounds read low 0.995 | locus YJL095W, strain BCK1 (second series), active compounds read low 1.01 | locus YJL095W, strain BCK1, active compounds read low 1.01 | locus YJL115W, strain asf1, active compounds read low 0.997 | locus YJL129C, strain trk1, active compounds read low 0.976 | locus YJL134W, strain LCB3, active compounds read low 1.01 | locus YJL154C, strain vps35, active compounds read low 0.994 | locus YJL164C, strain tpk1, active compounds read low 1 | locus YJL166W, strain qcr8, active compounds read low 0.988 | locus YJL168C, strain set2, active compounds read low 1.01 | locus YJL187C, strain SWE1 (second series), active compounds read low 1.02 | locus YJL187C, strain SWE1, active compounds read low 0.991
active: locus YBR021W, strain FUR4, active compounds read low 0.823
